Source: PubChem BioAssay AID2069 (Sanford-Burnham Center for Chemical Genomics, 2009)
In all, about 1,200 compounds went through this assay and about 210 (18%) were called active. Rule as the data show it: active = inhibition above about 30%; inactive = the rest. These entries were drawn from the full list.

Assay: HTRF signal interference by compounds, confirmation, artefact control for SUMOylation inhibitor project, biochemical, uHTS (AID 2069)
Conditions: HTRF interference counterscreen, fluorescence, at 35 µM, active compounds read high

| Compound | inhibition |
| --- | --- |
| COc1ccc(C2C(C(C)=O)=C(O)C(=O)N2C)c(OC)c1 (stereo not drawn) | -3.35% (inactive) |
| COc1ccc(OC)c(-n2c(-c3cc(-c4ccco4)[nH]n3)n[nH]c2=S)c1 | 7.95% (inactive) |
| O=C(CC1S/C(=N/N=C/C=C/c2ccccc2)NC1=O)Nc1ccc(Cl)c(Cl)c1 (stereo not drawn) | -11.6% (inactive) |
| Nc1c(C(=O)Nc2ccccc2)sc2nc(-c3ccco3)ccc12 | 50.1% (active) |
| COC(=O)c1c(NC(=O)COC(=O)c2ccc(NC(=O)CC#N)cc2)sc2c1CCCCC2 | 4.25% (inactive) |
| COCCn1c(N)c(C(=O)NCC2CCCO2)c2nc3ccccc3nc21 (stereo not drawn) | 42.4% (active) |
| CC(C)CC(=O)Nc1ccc2oc(-c3cccnc3)nc2c1 | 42.5% (active) |
| CC(C)(C)c1cnnn1-c1cccc([N+](=O)[O-])c1 | 6.3% (inactive) |
| O=[N+]([O-])c1cccc(C=Nc2cccc3ccccc23)c1O | 29.6% (inactive) |
| Nc1ccccc1NC1=CC(=O)CC(c2ccco2)C1 (stereo not drawn) | 16.8% (inactive) |
| Cc1ccc(-c2[nH]ncc2/C=N/n2c(C)nc3ccccc3c2=O)cc1 | -0.85% (inactive) |
| O=C(Cc1ccccc1)Nc1nnc(-c2ccco2)s1 | 13.9% (inactive) |
| COc1ccc(-c2nc3ccncc3[nH]2)cc1OC | 46.5% (active) |
| CC(C)(C)C1CCC2(CC1)Nc1cccc3cccc(c13)N2 | -2.5% (inactive) |
| CCc1ccc(/C=C2/SC(=S)N(CCC(=O)Nc3ccc(C(=O)O)cc3)C2=O)cc1 | 8.2% (inactive) |
| N#Cc1c(N2CCN(c3ccc(F)cc3)CC2)nc(N)c2c(N)nc3c(c12)CC(=O)N3C1CC1 | 16.5% (inactive) |
| CCOc1ccccc1CNc1ccc(O)cc1 | -10.2% (inactive) |
| COc1cc([N+](=O)[O-])cc(/C=N/NC(=O)CC#N)c1O | 21.6% (inactive) |
| CCOC(=O)c1c(-c2ccccc2)oc2ccc(OC(C)C(=O)O)cc12 (stereo not drawn) | 58.6% (active) |
| COc1ccccc1/C=C/C=c1\sc2nc(=O)c(Cc3ccccc3)nn2c1=O | 0.1% (inactive) |
| CC1CCN(CCCn2c(=S)[nH]c3ccc(N4CCOCC4)cc3c2=O)CC1 | 52.3% (active) |

| Compound | inhibition |
| --- | --- |
| O=C(c1ccc2c(c1)[nH]c(=S)n1c3ccccc3nc21)N1CCN(c2ncccn2)CC1 | 11.9% (inactive) |
| C[C@@H]1CN=C2N(CCNC(=O)CCC3CCCCC3)[C@H](Cc3ccc(O)cc3)CN21 | 1.3% (inactive) |
| Cc1oc2c(c(C)cc3oc(=O)c(CC(=O)NCC(=O)NCC(=O)O)c(C)c32)c1C | 52.3% (active) |
| Cc1ccc(C(=O)Nc2ccccc2C(=O)N2CCN(c3ccccc3)CC2)cc1 | -8.05% (inactive) |
| O=C(CN1C(=O)S/C(=C\c2ccccc2)C1=O)NNC(=O)c1ccccc1O | 2.55% (inactive) |
| COc1ccccc1Oc1c(C)oc2c(CN3CCN(C)CC3)c(O)ccc2c1=O | 30.4% (active) |
| N#C/C(=C/c1ccc(-c2cc(C(=O)O)cc(C(=O)O)c2)o1)c1nc2ccccc2s1 | 13.9% (inactive) |
| N#CC(c1nc2ccccc2nc1N1CCCC1)S(=O)(=O)c1ccccc1 (stereo not drawn) | 1.75% (inactive) |
| C/C(=N\OCc1nc2ccccc2c(=O)n1/N=C/c1cc(C)cc([N+](=O)[O-])c1O)c1ccccc1 | -17% (inactive) |
| Cn1c2ccc(Cl)cc2c2nc3ccccc3nc21 | 21.9% (inactive) |
| Cc1cccc(NC(=O)CC2Nc3cccc4cccc(c34)NC2=O)c1 (stereo not drawn) | -17.8% (inactive) |
| Cc1ccc(S(=O)(=O)C(C#N)c2nc3ccccc3nc2N2CCCC2)cc1C (stereo not drawn) | -3.55% (inactive) |
| CCOC(=O)C1CCCN(c2cc(NCCCO)c([N+](=O)[O-])c3nonc23)C1 (stereo not drawn) | -8.1% (inactive) |
| S=C(Nc1ccc2nsnc2c1)N1CCCCCC1 | 6.8% (inactive) |
| Cc1cccc(S(=O)(=O)C(C#N)c2nc3ccccc3nc2N2CC(C)OC(C)C2)c1 (stereo not drawn) | 9.45% (inactive) |
| CCCC(=O)Nc1ccc2oc(-c3cncc(Br)c3)nc2c1 | 19.6% (inactive) |
| C=CCn1c(N)c(C(=O)Nc2ccccc2)c2nc3ccccc3nc21 | 20.9% (inactive) |
| CCCCn1c(NS(=O)(=O)c2ccccc2)c(S(=O)(=O)c2ccc(C)cc2)c2nc3ccccc3nc21 | 16.1% (inactive) |
| COc1ccc(C(=O)Nc2ccc(-c3nnn(CC(=O)NCc4ccco4)n3)cc2)cc1 | 26.7% (inactive) |
| COc1cc(=O)n(C)c2c(OCC3OC(C)(C)OC3(C)C)cccc12 (stereo not drawn) | 2.3% (inactive) |
| Cc1ccc(NC(=S)Nc2cccc3ccccc23)cc1F | -5.85% (inactive) |

| Compound | inhibition |
| --- | --- |
| O=c1[nH]c(Nc2ccccc2)cc2ccccc12 | 41% (active) |
| Cc1nnc(N/N=C\c2ccc(-c3ccccc3[N+](=O)[O-])o2)n1N | 16% (inactive) |
| Oc1ccc2ccccc2c1C=NCc1cn2ccsc2n1 | 0.1% (inactive) |
| O=C(NCc1ccccc1)Nc1cccn(Cc2ccccc2F)c1=O | -6.7% (inactive) |
| Cn1c2ccccc2c(=O)n2c(=O)c3ccccc3cc12 | 8.7% (inactive) |
| Cc1ccccc1Nc1cc2ccccc2c(=O)[nH]1 | 25.8% (inactive) |
| O=C(NCCNc1ccc2ccccc2c1)c1cccn2c(=O)c3sccc3nc12 | 5.05% (inactive) |
| CC(C)N(C(=O)Nc1ccc2nccnc2c1)C(C)C | 31.1% (active) |
| Nc1c(C(=O)NCc2ccco2)c2nc3ccccc3nc2n1CCc1ccccc1F | 15.7% (inactive) |
| COc1ccc(-n2c(CNc3ccc(C)cc3)nnc2SCC(=O)Nc2nc(-c3ccccc3)cs2)cc1 | -1.4% (inactive) |
| NNC(=O)c1oc2nc(-c3ccco3)cc(-c3ccco3)c2c1N | 9.15% (inactive) |
| Nc1c(C(=O)N/N=C/c2cccnc2)oc2nc(-c3ccco3)cc(-c3ccco3)c12 | 20% (inactive) |
| Cc1ccc(CSc2nnc(SCC(=O)N/N=C/c3c[nH]c4ccccc34)s2)cc1 | -3.9% (inactive) |
| CC(=O)Oc1ccc2cc(-c3nc4ccccc4n3C)c(=O)oc2c1 | 38.6% (active) |
| CCC(NC(=O)Cc1c(C)c2c(cc(C)c3c(C)c(C)oc32)oc1=O)C(=O)O (stereo not drawn) | 51.6% (active) |
| CCCCn1c(NC(=O)c2ccccc2Cl)c(C#N)c2nc3ccccc3nc21 | 20.8% (inactive) |
| COc1cc(/C=C2\C(=O)N(CCC#N)N=C2C)c(Br)cc1OC(C)C | -5.4% (inactive) |
| CC(=O)Nc1ccc(S(=O)(=O)Nc2nc3ccccc3nc2Nc2ccc3ccccc3c2)cc1 | 18.6% (inactive) |
| CCOc1ccc(NC(=O)c2ccc(NC(=O)c3ccc(CN4CCOCC4)cc3)cc2)cc1 | 5.55% (inactive) |
| CCOc1cc(/C=C2\C(=O)N(c3ccc(C(N)=O)cc3)N=C2C)ccc1OC(=O)c1cccs1 | -9.6% (inactive) |
| O=C1NNC(c2ccccc2)=N/C1=C\c1ccccc1Cl | -7.9% (inactive) |

| Compound | inhibition |
| --- | --- |
| COc1ccc(Br)cc1C1CC(=O)N2CN(Cc3ccccc3)CSC2=C1C#N (stereo not drawn) | -9.75% (inactive) |
| Cc1oc2c(c(C)cc3oc(=O)c(CC(=O)N[C@@H](C)C(=O)O)c(C)c32)c1C | 53.8% (active) |
| O=C(COC(=O)c1cc(NS(=O)(=O)c2cccs2)ccc1O)Nc1cc(Cl)ccc1Cl | 13.8% (inactive) |
| O=C1CC(c2ccco2)CC(O)=C1C=Nc1cc(Cl)ccc1O (stereo not drawn) | -2.5% (inactive) |
| CCc1ccc(NC(=S)Nc2cccc3cnccc23)cc1 | 3.45% (inactive) |
| COc1ccccc1/C=N/NC(=O)c1ccc(CN2C(=O)c3cccc4cccc2c34)cc1 | 48.2% (active) |
| CCOc1ccc(C(Nc2cccnc2)c2cc(Cl)c3cccnc3c2O)cc1 (stereo not drawn) | 14.3% (inactive) |
| COc1ccc(OC)c2c1C(=O)c1ccccc1C2=O | 42.9% (active) |
| COCCn1c(N)c(C(=O)OCc2ccccc2)c2nc3ccccc3nc21 | 16% (inactive) |
| COC(=O)Cn1c2ccc(C)cc2c2nc(C)sc21 | 2.05% (inactive) |
| COc1ccccc1/C=C/C=N/NC(=O)c1cc(-c2ccco2)[nH]n1 | 1.9% (inactive) |
| COc1ccc(S(=O)(=O)C(C#N)c2nc3ccccc3nc2N2CCC(C)CC2)cc1 (stereo not drawn) | -6% (inactive) |
| CCN(CC)C(=O)C1CCCN(C(=O)Nc2ccc3nsnc3c2)C1 (stereo not drawn) | 17.5% (inactive) |
| COCC(C)N1C(=O)Cc2c1nc(N)c1c(N)nc(N3CCN(c4ccccc4F)CC3)c(C#N)c21 (stereo not drawn) | 19.1% (inactive) |
| CN(C)S(=O)(=O)c1cccc(-c2nn(-c3ccccc3)cc2/C=C2\SC(=S)NC2=O)c1 | -4% (inactive) |
| O=c1c2cc(N3CCOCC3)ccc2[nH]c(=S)n1CC1CCCO1 (stereo not drawn) | 55.1% (active) |
| O=C1/C(=N\S(=O)(=O)c2cccs2)C([n+]2cccc(Cc3ccccc3)c2)=C([O-])c2ccccc21 | 22% (inactive) |
| O=C(O)c1cccc(N2C(=O)/C(=C/c3ccc(SCc4ccc(Cl)cc4)o3)SC2=S)c1 | 14.9% (inactive) |
| O=c1nc(Nc2ccc(Br)cc2)sc2ccc([N+](=O)[O-])cc12 | -4% (inactive) |
| O=C(CN1C(=O)CSC1=O)Nc1ccc(C(=O)O)cc1 | 1.7% (inactive) |
